Results reported in PubChem BioAssay (NCATS).
Results filed as inconclusive are left out. The source made the active and inactive calls. Calls follow the shape of the dose curve; as a rule, active = well fitted curve in the direction sought with a large enough effect; inconclusive = small, poorly fitted or top-dose-only effect, or another doubt; inactive = no such curve, though single readings can be large; an effect the other way counts as inactive or inconclusive.

Legend:
[1] = molecular target: Calcium and integrin-binding protein 1 (Homo sapiens) (UniProt Q99828); assay: Primary qHTS for Identification of Calcium Integrin Binding Protein 1 (CIB1) Competitor (AID 1508620);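 also: GST tagged CIB1 binding a fluorescein labelled alphaIIb integrin peptide tracer; top concentration of the series differs between compounds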
Sequence of Calcium and integrin-binding protein 1 (Homo sapiens) (Q99828 whole entry, looked up): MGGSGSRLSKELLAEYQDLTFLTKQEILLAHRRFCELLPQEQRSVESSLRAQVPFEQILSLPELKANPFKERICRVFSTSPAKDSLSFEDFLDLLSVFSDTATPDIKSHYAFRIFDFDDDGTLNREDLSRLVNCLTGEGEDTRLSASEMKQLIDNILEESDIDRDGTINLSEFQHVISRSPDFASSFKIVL
Summary of the method: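 Fluorescence polarization competition: GST-tagged CIB1 (1 uM final) preincubated with compound 15 min at room temperature, then FITC-labelled alphaIIb peptide (100 nM final) added. After 15 min at room temperature, polarization read at Ex 480/Em 540.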

[2] = Primary qHTS for inhibitors of nuclear receptor binding SET domain protein 2 (NSD2) in an isogenic RCH-ACV NSD2 p.E1099K mutant (9B) (AID 1645876); also: nearly all actives have a fitted effect of over 70% in size
[3] = Primary qHTS for inhibitors of nuclear receptor binding SET domain protein 2 (NSD2) in an RCH-ACV wild type WT cells (2C) (AID 1645877); also: nearly all actives have a fitted effect of over 70% in size

Measured: Potency

C=C1CC/C=C(/C(=O)O)CCC2C1CC2(C)C (configuration not stated)
inactive: all assays above

COC(=O)[C@H](O)[C@H]1C(C)(C)[C@H](OC(C)=O)[C@@]2(O)C(=O)[C@]1(C)C1CC[C@]3(C)C(CC(=O)O[C@H]3c3ccoc3)[C@]13O[C@@H]32 (some centres not stated)
inactive: all assays above

C=C1C(OC(C)=O)[C@@]23CCC4[C@](C)(C(=O)O)CCC[C@@]4(C)[C@]2(O)CC[C@H]1C3 (some centres not stated)
inactive: all assays above

O=C(COCC(=O)N1CCN(C(c2ccccc2)c2ccccc2)CC1)Nc1ccc(Cl)cc1C(=O)O
inactive: all assays above

CC(C)C1(O)NC(=O)C(CC2(O)c3ccccc3N3C(=O)C(C)(C)NC32)n2c1nc1ccccc1c2=O (configuration not stated)
inactive: all assays above

CC1=CCC[C@@H]2[C@@](C)(CCc3ccoc3)[C@H](C(=O)O)CC[C@@]12C
inactive: all assays above

C[C@H]1CC[C@@]2(OC1)O[C@H]1CC3C4CC[C@H]5C[C@@H](O)CC[C@]5(C)C4CC(=O)[C@]3(C)[C@H]1[C@@H]2C (some centres not stated)
inactive: all assays above

OC[C@@]1(O)CO[C@H](OC[C@H]2O[C@@H](OC(CCCCc3ccc(O)cc3)CCc3ccc(O)cc3)[C@H](O[C@H]3OC[C@](O)(CO)[C@H]3O)[C@@H](O)[C@@H]2O)[C@@H]1O (some centres not stated)
inactive: all assays above

O=C(/C=C/c1ccccc1)O[C@@H]1[C@@H](CO)O[C@@](CO)(O[C@H]2O[C@H](CO)[C@@H](O)[C@H](O)[C@H]2O)[C@H]1O
inactive: all assays above
